RN4220 kill = kills Staphylococcus aureus RN4220; AID 1259311; S. aureus RN4220 growth, OD600, 16 h; inhibition, % (test concentration not listed); 330,000 compounds, 0.33% hits; in the data active = inhibition above about 85%;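 also: plate controls were untreated cells for no effect and reference antibiotic for full effect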
PfHsp40 yeast = restores yeast growth despite PfHsp40 toxicity. S. cerevisiae expressing PfHsp40, growth rescue, ATP luminescence. growth rescue, % at 12.5 µM. 340,000 compounds, 0.68% hits. AID 504582; in the data active = growth rescue above about 28%, passing the limit was not always enough; inconclusive = no clear call, values can overlap the other calls;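 also: yeast W303a lacking pdr1 and pdr3 grown in galactose medium; growth measured after three days at 30 °C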
Mtb BioA inh = BioA (M. tuberculosis) enzyme inhibition; purified M. tuberculosis BioA enzyme, plate reader; inhibition, % at 9.99 µM; 360,000 compounds, 0.096% hits; in the data active = inhibition above about 40%; inconclusive = no clear call, values can overlap the other calls
Mtb bLac sens = beta-lactam sensitization of Mtb H37Rv | M. tuberculosis H37Rv growth with meropenem, percent inhibition | inhibition, % at 25 µM | 330,000 compounds, 0.27% hits | AID 434955; call rule not given here;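 also: growth measured after seven days incubation then overnight dye step; 0% = bacteria only wells and 100% = bacteria with antibiotic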
ugtP null kill = kills S. aureus RN4220 lacking UgtP. 330,000 compounds, 0.54% hits. S. aureus RN4220 ugtP deletion, OD600 growth, 16 h. growth inhibition, % (test concentration not listed); in the data active = growth inhibition above about 68%;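 also: plate controls were untreated wells for no effect and antibiotic for full effect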
Starred values were filed as active, the others as inactive; ? = inconclusive; . = no result shown; ! = repeats disagree. Rows were chosen to be rich in hits. Some 0.9% of all compounds tested hit in one or more screens of this group.

SMILES | RN4220 kill | PfHsp40 yeast | Mtb BioA inh | Mtb bLac sens | ugtP null kill
O=C(NCCNC(=O)c1ccccn1)c1ccc(Cl)cc1 | -4 | -1 | -5 | -10 | 8
Cc1ccc(C)c2c1[nH]c1ccc([N+](=O)[O-])cc12 | 80 | 2 | -4 | 4 | 84*
CCCn1nc(C(=O)N2CCN(S(=O)(=O)c3ccc(C)c(C)c3)CC2)c2ccccc2c1=O | 5 | 69* | 1 | 9 | -1
Cc1ccc(S(=O)(=O)NC2CCCCC2)cc1 | 4 | 1 | 0 | -6 | 4
CCC(=O)N(Cc1ccco1)c1nc(-c2ccccc2)cs1 | 3 | -1 | -2 | -2 | 32
c1ccc(Nc2cccc(Nc3ccccc3)c2)cc1 | -16 | 69* | . | 12 | -21
Cc1nn(-c2ccccc2)c2c1C1(C(=O)N(C(C)C)c3ccccc31)C(C#N)=C(N)O2 (stereo not given) | 92* | -1 | 1 | 60 | 67
CCOC(=O)c1sc(NC(=O)c2ccc(S(=O)(=O)N3CCCCCC3)cc2)nc1-c1ccccc1 | 1 | 50* | . | 16 | 5
CC=C(C)C(=O)NCCN1C2=NCC(Cc3ccccc3)N2CC1Cc1ccc(O)cc1 (stereo not given) | 0 | . | . | . | -13
CCCCN1/C(=C/c2ccc3ccccc3[n+]2CC)Sc2ccccc21 | . | 128* | . | . | .
O=C(NNC1=C(C(=O)C(F)(F)F)CCC1)c1ccc(Cl)cc1 | 101* | 3 | . | 39 | 100*
O=S(=O)(Nc1ccccc1)c1ccc(Oc2ncc(C(F)(F)F)cc2Cl)cc1 | -7 | 282* | 1 | -6 | 4
O=C(NCc1ccc(OC(F)(F)F)cc1)c1cc(-c2ccccc2)nn1CC1CC(c2cccnc2)=NO1 (stereo not given) | -2 | 65* | 2 | 49 | 0
Cc1ccc(Nc2c(-c3ccccn3)nc3cccc(C)n23)cc1 | 101* | 0 | 1 | 97 | 100*
CCOc1ccc(NC(=S)NC(=O)c2cnn(CC)c2)c([N+](=O)[O-])c1 | 4 | 0 | -2 | . | 85*
O=C(Nc1ccc(Br)c(C(F)(F)F)c1)c1ccc(C(F)(F)F)cc1 | 101* | . | 3 | 97 | 99*
COc1ccc(C2C=CCN(S(=O)(=O)C=Cc3ccccc3)C(C)C(=O)N2Cc2ccc(F)cc2)cc1 (stereo not given) | 8 | . | . | . | 4
CCC(=O)N(C1=C(NC(C)C)C(=O)c2ccccc2C1=O)C(C)C | 30 | -1 | -1 | -2 | 8
CCn1cc(C(=O)O)c(=O)c2cnc(N3CCN(C(=S)Nc4ccc(F)cc4)CC3)nc21 | 10 | . | . | 4 | -7
COc1ccc(NC(=O)c2nc[nH]c2C(=O)NC(C)C(=O)OC(C)(C)C)cc1 (stereo not given) | 5 | . | . | . | 4
CCCN(Cc1cc2cccc(C)c2[nH]c1=O)C(=O)c1cccc(OC)c1 | 1 | 72* | -1 | -2 | 1
CCOc1ccc2nc(SCC(=O)N3c4ccccc4Sc4ccccc43)sc2c1 | -3 | 0 | . | -1 | 26
Cc1nn(C)c(C(=O)N/N=C/c2cccnc2)c1Cl | . | 0 | 44* | 0 | .
O=C(Nc1ccc(O)c2c(=O)cc(-c3ccccc3Cl)oc12)c1ccccc1Cl | -5 | 0 | 1 | -8 | 0
CCOC(=O)C1C2COc3ccccc3C2N2C(=O)N(c3cccc(F)c3)C(=O)[C@]12C (stereo not given in full) | 7 | . | . | . | 3
SMILES | RN4220 kill | PfHsp40 yeast | Mtb BioA inh | Mtb bLac sens | ugtP null kill
CCCCn1c2c(c(=N)c3ccccc31)CCC2 | 2 | 0 | 1 | -22 | -3
CN1CCN(C(=O)C2=CC(c3ccc(C(F)(F)F)cc3)CC(OCCCCO)O2)CC1 (stereo not given) | 4 | . | . | . | 1
O=C(CSc1ccccc1)NC(=O)NCc1ccccc1 | 2 | 84* | . | -6 | 4
COc1ccc2c(c1)OC(c1cccc(C(F)(F)F)c1)C(OC(=O)NC1CCCc3ccccc31)C2=O (stereo not given) | 7 | . | . | . | 2
CC(=O)OCC1OC(CC=NOC2OC(COC(C)=O)C(OC(C)=O)C(OC(C)=O)C2OC(C)=O)C=CC1OC(C)=O (stereo not given) | 6 | . | . | . | 2
COC(=O)C1C[C@@]2(O)C(O)C(O)C(O)CC2N1Cc1ccc(Cl)cc1 (stereo not given in full) | 9 | . | . | . | 2
CC(C)(C)c1cc(NCCCn2ccnc2)n2ncc(-c3ccc(Cl)cc3)c2n1 | 41 | 70* | . | 99 | 63
CC(C)c1ccc(-c2nnn(Cc3nc4ccccc4s3)n2)cc1 | 1 | 0 | -2 | ? | 85*
Cc1ccc(C)c(-c2nnc(NC(=O)C3=COCCO3)o2)c1 | 5 | 1 | . | 87 | 6
CCc1ccccc1NC(=O)C1CCCN1S(=O)(=O)c1ccc(-c2ccc(=O)[nH]n2)s1 (stereo not given) | 96* | -1 | -2 | -8 | 88*
Cc1cc(NC(=O)Nc2cccc(Cl)c2)n(-c2ccccn2)n1 | -16 | 101* | . | 10 | -8
C=C(C)C1C2OC(=O)C1[C@]1(O)CC3O[C@]34C(=O)OC2[C@]14C (stereo not given in full) | 2 | . | . | . | -3
CCCCCCCCCC(=O)NC(CN1CCOCC1)C(O)c1ccccc1 (stereo not given) | 9 | . | . | . | -1
N#CCC(=O)NNC(=S)NC(=O)C(c1ccccc1)c1ccccc1 | 8 | 21 | . | -1 | -4
CCN(CC)c1nc2ccccc2n(Cc2cccc(OC)c2)c1=O | -6 | 0 | -1 | -11 | 91*
CC1CC[C@]2(C(=O)O)CC[C@]3(C)C(=CCC4[C@@]5(C)CCC(O)[C@@](C)(C(=O)O)C5CC[C@]43C)C2[C@]1(C)O (stereo not given in full) | 23 | . | . | . | -5
Nc1ccc(CC2=NCCN2)cc1 | 2 | 35* | . | . | 6
CCCCN1CC(=O)N2C3c4ccc(OC)cc4OCC3C(C(=O)OCC)[C@]2(C)C1=O (stereo not given in full) | 7 | . | . | . | 5
COc1ccc(/C=C2\SC(=S)N(CCCC(=O)NNC(=O)c3ccccc3O)C2=O)cc1 | . | 3 | . | -2 | .
Nc1ccn(Cc2ccccc2)n1 | 12 | 1 | . | 0 | 4
CCCCCCNC(=O)c1cccc(-c2ccc(C)c3ccccc23)n1 | -4 | -1 | 1 | 5 | 90*
FC(F)(F)c1cccc(NC(=S)Nc2ccc(Cl)cc2Cl)c1 | 98* | -2 | -1 | 95 | 84*
NS(=O)(=O)c1ccc(NC(=S)NC(=O)C2CCCCC2)cc1 | 5 | -1 | 0 | 11 | 89*
O=C(CCSc1ccc(Br)cc1)c1ccc(O)cc1 | -1 | 537* | . | 3 | 52
Cc1ccc(-n2nc3c(c2NC(=O)C(C)(C)C)CSC3)c(C)c1 | 11 | 1 | -1 | 2 | 13
C[C@H]1COc2c(C3(N)CC3)c(F)cc3c(=O)c(C(=O)O)cn1c23 | . | . | . | 100 | .
COc1ccc(NC(=O)c2ccc(NC(=O)c3cccs3)cc2)cc1 | 3 | -1 | -2 | 2 | -1
CCCCCCCCCCCCN1C(CC(=O)O)c2cc(F)ccc2S1(=O)=O (stereo not given) | 7 | . | . | . | 21
Cc1ccc(C(=O)NN=Cc2ccc([N+](=O)[O-])s2)cn1 | 68 | . | . | . | 88*
O=C(NCCCn1ccnc1)Nc1ccc(Cl)c(Cl)c1 | -8 | 46* | 2 | 2 | -21

Screening results: PubChem BioAssay, several laboratories
